# Screening data as filed in PubChem.
# Most compounds without a hit are left out; they make up all but 2% or so of the library.
# MBNL1-CUG inh: MBNL1-poly(CUG) RNA binding inhibition; AID 2675; 280,000 compounds, 0.036% hits; Q9NR56; Potency, µM (series often up to 57.5 µM), for the others: at the highest dose activity change, negative = inhibition, usual class: inhibitors; TR-FRET MBNL1-His/biotin-(CUG)12 binding, 665/545 ratio; active means well fitted inhibition curve with a large enough effect in the signal ratio, with a control signal flat, not every such curve was filed as active; inconclusive means small, poorly fitted or top-dose-only effect, or effect the other way, or a change in a side signal; inactive means no such curve, though single readings can be large or run the other way; the % refers to the signal ratio; further: on the % scale 0 is the no-effect control and ±100 the full control effect
# Target sequence (Q9NR56 whole entry, looked up): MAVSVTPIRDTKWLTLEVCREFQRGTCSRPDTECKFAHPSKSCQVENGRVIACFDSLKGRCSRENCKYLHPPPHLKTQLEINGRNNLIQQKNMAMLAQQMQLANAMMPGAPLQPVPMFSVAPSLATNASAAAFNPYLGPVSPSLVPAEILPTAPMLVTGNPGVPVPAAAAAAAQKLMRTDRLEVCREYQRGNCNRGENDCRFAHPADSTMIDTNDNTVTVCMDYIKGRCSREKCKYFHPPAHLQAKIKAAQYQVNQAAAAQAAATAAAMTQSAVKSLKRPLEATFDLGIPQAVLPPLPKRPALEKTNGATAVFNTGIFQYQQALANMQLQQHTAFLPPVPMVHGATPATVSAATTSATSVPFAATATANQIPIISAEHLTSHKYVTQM
#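 Ratiometric TR-FRET (665 over 545 nm, excitation 340 nm) tracks disruption of MBNL1-His/biotin-(CUG)12 complex after 60 min at room temperature, with compounds at 92 nM to 58 uM final.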
# FUS suppressor: FUS proteinopathy suppression in yeast; S. cerevisiae FUS-expressing, growth rescue, OD600, 24 h; Potency, µM (doses to about 76.6 µM), usual class: activators; 390,000 compounds, 0.24% hits; AID 1347120;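 further: plate controls were DMSO vehicle for no effect and reference control for full effect; nearly all actives have a fitted effect of over 55% in size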
#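 FUS-expressing yeast, raffinose-pregrown, induced in 2% galactose minimal medium at OD 0.005; compounds in a dilution series, 24hr at 30C. Growth restoration read as absorbance at 600 nm. CP55940 positive control, DMSO negative.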
# TDP43 rescue: TDP-43 toxicity inhibition in yeast | AID 652104 | TDP-43 expressing yeast growth rescue, BacTiter-Glo, 24 h | Potency, µM (doses to about 46.1 µM), for the others: at the top dose growth rescue (activation), hits mostly activators | 410,000 compounds, 1.8% hits; further: % of control where 0% means no effect; nearly all actives have a fitted effect of over 50% in size
#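 Galactose-induced TDP-43 yeast, OD600=0.02, compound pinned; 24 hr, 30 deg C; BacTiter-Glo luminescence for growth. Inhibitors of TDP-43 toxicity read as activators.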
# aSyn yeast inh: alpha-synuclein toxicity inhibition in yeast | Potency, µM (titrated, usually from 46.1 µM), for inactives: top-dose growth rescue (activation), usual class: activators | AID 652106 | Yeast expressing alpha-synuclein, growth rescue, BacTiter-Glo, 24 h | 370,000 compounds, 0.14% hits; further: % of control where 0% means no effect; nearly all actives have a fitted effect of over 65% in size
#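 Galactose-induced alpha-syn yeast (OD600=0.02, raffinose-pregrown) + pinned cpd, 24 hr, 30 deg C; growth by BacTiter-Glo luminescence. Growth restoration scores as activation.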
# Abeta yeast res: compounds reversing amyloid beta toxicity in yeast. yeast expressing A-beta42, growth rescue, OD600, 48 h; response scale: 0% DMSO, 100% iron-clioquinol control. Potency, µM (titrated, usually from 46.1 µM), most hits filed as activators. 410,000 compounds, 0.063% hits. AID 1347071; further: nearly all actives have a fitted effect of over 55% in size
#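 Yeast growth medium received pinned compounds, then yeast cells expressing toxic A-beta were added; plates incubated at 30 C for 48 hr. Growth read as absorbance at 600 nm, normalized to DMSO and equimolar FeCl3 plus clioquinol controls.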
# GRP78 ERSR act: induces the endoplasmic reticulum stress response in human glioma cells; U87-MG GRP78 promoter luciferase reporter, 16 h; Potency, µM, for the others: at the highest dose activation, actives largely listed as activators; 420,000 compounds, 0.02% hits; further: series mostly up to about 76 µM; % of control where 0% means no effect; nearly all actives have a fitted effect of over 35% in size
#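 Stably transfected U87-MG glioma cells carrying a GRP78-based luciferase sensor; 16 h compound incubation. Luminescence end-point read 10 min after Bright-Glo addition at room temperature.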
# The depositor's hits bear a star; i = inactive; ? = inconclusive; . = no result given; [ ] = another dose, or the depositor's remark. Unless noted, the call rests on the fitted dose curve; in most records, active means well fitted curve in the direction sought with a large enough effect; inconclusive means small, poorly fitted or top-dose-only effect, or another doubt; inactive means no such curve, though single readings can be large; an effect the other way counts as inactive or inconclusive. Potency means the concentration at half of the fitted maximal effect.
SMILES,MBNL1-CUG inh,FUS suppressor,TDP43 rescue,aSyn yeast inh,Abeta yeast res,GRP78 ERSR act
Cc1nc(-c2ccc(F)cc2)sc1CCNC(=O)c1ccc(OC(C)C)cc1,.,i,16µM*,.,i,-3%
CC(=O)Nc1ccc(NCN2C(=O)[C@@H]3[C@H]4CC[C@H](C4)[C@@H]3C2=O)cc1,3%,.,6.3µM*,1%,i,-2%
Cc1ccc(-c2nc(C(=O)NCc3ccccc3Cl)c3n2CCCCC3)cc1,.,?,35µM*,12%,i,-1%
Oc1ccc(Cl)cc1CN1CCOc2c(O)cc(-c3nc4ccccc4s3)cc2C1,.,.,.,.,.,-9%
COC(=O)[C@@H]1CCCN1C(=O)c1c(OC)cc(=O)n2c1CCN(Cc1ccc3nsnc3c1)CC2,.,.,.,.,.,-1%
COc1ccc(Cl)cc1NC(=O)CN(C)C(=O)/C=C/c1ccco1,.,i,28µM*,5%,i,2%
Nc1nc(Cl)cc(N2CCC(c3cc(-c4ccc(Cl)cc4Cl)n[nH]3)CC2)n1,-3%,13µM*,-51%,17%,i,-6%
O=S(=O)(NCc1ccc2c(c1)OCO2)c1ccc(Cl)s1,-4%,i,11µM*,9%,i,-1%
CSc1nc(C(=O)NCc2nc(-c3cccc(NC(=O)c4ccccn4)c3)oc2C)cs1,.,.,.,.,.,-3%
CCOc1cccc(/C=C(/C#N)c2nc3ccccc3[nH]2)c1OCC(=O)O,-15%,i,13%,-1%,i,5%
O=C1CC(=O)OC(c2ccc([N+](=O)[O-])cc2)O1,.,i,3.2µM*,?,i,-12%
O=C(CN1C(=O)C2C3C=CC(C3)C2C1=O)NCc1ccccc1 (configuration not stated),0%,i,-11%,2%,i,-6%
COc1ccc(OC)c2c(/C=C/c3c(C)[nH]c4ccccc34)ccnc12,.,.,.,.,.,-11%
COc1ccc(Nc2ncnc3c2nc2n3CCCCC2)cc1,.,i,?,.,i,-4%
COc1cc(-c2nc(CCNC(=O)c3ccco3)cs2)cc(OC)c1OC,9%,i,5%,-3%,i,-2%
COc1cc(/C=C/C(=O)c2ccc(C)c([N+](=O)[O-])c2)cc(OC)c1O,?,.,2%,-9%,i,1%
Cc1ccc(CN(Cc2cccn2-c2nnc(N3CCCC3=O)s2)C(=O)Nc2ccccc2Cl)cc1,.,35µM*,-1%,.,i,-3%
CCC(C)NC(=O)c1sc2nc(C)c(C(=O)Nc3ccc(Cl)cc3)c(-c3ccc(Br)cc3)c2c1N (configuration not stated),.,?,6%,.,i,-3%
O=C(Cn1nc(-c2ccccc2)c2c(c1=O)CCCC2)Nc1ccc(F)c(Cl)c1,.,10µM*,-6%,.,i,-2%
COc1ccc(Cl)cc1Cn1c(C)c(C(=O)NCc2ccc(F)cc2)sc1=O,.,?,20µM*,?,i,0%
COc1ccc(NN=Nc2ccc([N+](=O)[O-])cc2)cc1,16%,i,18µM*,-9%,?,1%
CC(C)CC(=O)Nc1sc2c(c1C(=O)O)CCCCC2,0%,i,11µM*,-8%,i,-1%
Cc1ccc(C2=NN(Cc3nnc(-c4ccccc4)o3)C(=O)SC2)cc1,?,.,18µM*,10%,i,4%
COc1ccc(/C(N)=N/OC(=O)CN(C)S(=O)(=O)c2ccccc2)cc1,-10%,i,13µM*,4%,i,11%
N/C(=N\OC(=O)c1ccc(Cl)cc1)c1ccc(Cl)cc1,-22%,i,7.9µM*,-23%,i,0%
SMILES,MBNL1-CUG inh,FUS suppressor,TDP43 rescue,aSyn yeast inh,Abeta yeast res,GRP78 ERSR act
CC(=O)OC[C@@H]1CN(Cc2ccccc2)C[C@H](n2cnc3c(NC(C)C)ncnc32)O1,.,i,20%,-3%,i,-2%
CC(C)C[C@H]1CNC(=S)N1C[C@H]1CCCN1C[C@H](CC(C)C)N1C[C@H](CC(C)C)N(CCc2ccccc2)C1=S,.,i,28%,-32%,?,-4%
CCC(C(=O)Nc1ccccc1N1CCCC1)c1ccccc1F (configuration not stated),.,i,.,.,.,.
C/C(=N\NC(=S)NCc1ccccc1)c1ccc2c(c1)OCCO2,.,i,13µM*,-2%,i,3%
NC(=S)c1ccc(OCCCc2ccccc2)cc1,.,i,10µM*,8%,i,2%
O=C(Nc1ccc2ccccc2c1)NC1CCCCN(Cc2cccc(Cl)c2)C1=O (configuration not stated),.,i,.,.,.,.
Cc1cc(=O)n(CC(=O)Nc2ccc(Cl)c(Cl)c2)c(-n2nc(C)cc2C)n1,.,?,13µM*,.,i,-3%
CCOC(=O)c1ccc(NC(=O)CN(C)S(=O)(=O)c2ccc(Br)s2)cc1,8%,i,12%,3%,i,-2%
C=CCNC1=C(Cl)C(=O)N(c2cccc(Cl)c2Cl)C1=O,?,i,16µM*,20%,i[9.22 µM],-3%
C=CCN(C)C(C#Cc1ccccc1)c1ccccc1C(F)(F)F (configuration not stated),.,i,.,.,.,.
C[C@H](CO)N1C[C@H](C)[C@@H](CN(C)C(=O)Nc2ccc(C(F)(F)F)cc2)Oc2c(NC(=O)Nc3ccc4c(c3)OCO4)cccc2C1=O,.,?,8%,-4%,i,1%
COc1ccc([C@H]2OC(=O)C[C@H]2C(=O)N2CCCC2)cc1OC,.,i,.,.,.,.
COc1ccc(/C(N)=N/OC(=O)C2CCCCC2)cc1,-2%,i,16µM*,-10%,i,6%
CCn1c(-c2ccccc2F)nc2cc(C(=O)NC(c3ccccn3)C(F)(F)F)cc(NC(C)=O)c21 (configuration not stated),.,.,.,.,.,-5%
CO[C@H]1[C@H](NC(=O)c2cccs2)c2ccccc2C12CCN(Cc1cccn1-c1cccnc1)CC2,.,.,.,.,.,-5%
COc1ccc(CN2CCC(n3cc(C(=O)N4CCCCC4)nn3)CC2)c(OC)c1,.,.,.,.,.,-2%
COc1ccccc1OCC(=O)N1CCN(C(=O)COc2ccccc2OC)CC1,-5%,i,-4%,2%,i,9%
O=c1cnn([C@@H]2O[C@H](CO)[C@@H](O)[C@H]2O)c(=O)[nH]1,4%,i,13%,5.6µM*,?,-1%
C/C(=C1/C=Nc2ccccc21)c1ccc(N(C)C)cc1,.,.,.,?,.,-1%
